Screens (PubChem BioAssay)
Shown are actives, neighbours in structure and some others; about 21% of the full set was active somewhere.
DT40 TDP1 CPT – growth inhibition of DT40 Tdp1-/-;hTDP1 cells with camptothecin (screen for TDP1 inhibitors) | chicken DT40 Tdp1-/-;hTDP1 cells + 20 nM CPT, ATP luminescence, 48 h | Potency, µM (series often up to 46.2 µM), for the others: at the top dose activity change, negative = growth inhibition, usual class: inhibitors | actives 12% (n = 420,000) | AID 686979; further: potency means the concentration at half of the fitted maximal effect; nearly all actives have a fitted effect of over 55% in size
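Cell growth measured by CellTiter-Glo luminescence after a minimum 48 h, 37 C compound exposure with 20 nM CPT in Tdp1-knockout DT40 cells stably expressing hTDP1, seeded 400/well; qHTS titration format.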
TDP1 cell noCPT – qHTS for Inhibitors of human tyrosyl-DNA phosphodiesterase 1 (TDP1): qHTS in cells in absence of CPT; DT40 Tdp1-/- hTDP1 cells, no CPT, ATP luminescence, 48 h; Potency, µM (highest dose often 46.2 µM), without a hit: at the top dose activity change, negative = growth inhibition, most hits filed as inhibitors; actives 15% (n = 420,000); AID 686978, 2013; further: potency means the concentration at half of the fitted maximal effect; nearly all actives have a fitted effect of over 55% in size
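Chicken DT40 Tdp1-/- cells stably complemented with human TDP1 were seeded at 400 cells/well with DMSO in place of 20 nM camptothecin. After compound pinning, cells grew at least 48 hr at 37 °C; viability read by CellTiter-Glo luminescence.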
ELG1 repair inh – ELG1-dependent DNA repair inhibition; Potency, µM (top dose mostly 46.1 µM), inactives show at the highest dose activity change, negative = inhibition, actives largely listed as inhibitors; actives 2.3% (n = 330,000); HEK293T ELG1-luciferase reporter, luminescence, 16 h; DNA damage induced by 5-fluorouridine; AID 504467; further: potency means the concentration at half of the fitted maximal effect; nearly all actives have a fitted effect of over 55% in size
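5-Fluorouridine DNA damage + compound/DMSO, 2,000 cells/well, 16 h, 37 °C/5% CO2. ONE-Glo, 30 min RT, luminescence. Readout = decrease in reporter signal.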
VP16 counter – Gal4-VP16 reporter inhibition counter-screen; Drosophila S2 Gal4-VP16 UAS-luciferase, luminescence, 20 h; actives 3.5% (n = 310,000); Potency, µM (doses to about 53.6 µM), without a hit: at the top dose activity, negative = inhibition, actives largely listed as inhibitors;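 further: Gal4-VP16 expression switched on by copper sulfate through the metallothionein promoter; potency means the concentration at half of the fitted maximal effect; nearly all actives have a fitted effect of over 50% in size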
IL1B secr inh – blocks inflammasome-driven IL-1 beta release; AID 743279; actives 4.7% (n = 360,000); THP-1 LPS/ATP IL-1B secretion, AlphaLISA, 16 h; hits give low values; activity change, % at 57.5 µM; in the data active means activity change below about -50%; inconclusive means mostly about -30% to -49%
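Secreted IL-1B measured by AlphaLISA bead assay after 16 h compound exposure of THP-1 cells; compounds (final up to 57.5 uM) added 1 h before LPS (250 ng/mL) and ATP (1.25 mM) stimulation; lower signal means less secretion.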
RORgamma inh – inhibitors of mouse ROR gamma transcriptional activity; P51450; Drosophila S2 Gal4-RORgamma UAS-luciferase reporter, 20 h; Potency, µM (doses to about 53.6 µM), inactives show top-dose activity change, negative = inhibition, usual class: inhibitors; actives 5.4% (n = 310,000); AID 2551; further: potency means the concentration at half of the fitted maximal effect; nearly all actives have a fitted effect of over 60% in size
Target sequence (P51450 whole entry, looked up, the tested form may be a part): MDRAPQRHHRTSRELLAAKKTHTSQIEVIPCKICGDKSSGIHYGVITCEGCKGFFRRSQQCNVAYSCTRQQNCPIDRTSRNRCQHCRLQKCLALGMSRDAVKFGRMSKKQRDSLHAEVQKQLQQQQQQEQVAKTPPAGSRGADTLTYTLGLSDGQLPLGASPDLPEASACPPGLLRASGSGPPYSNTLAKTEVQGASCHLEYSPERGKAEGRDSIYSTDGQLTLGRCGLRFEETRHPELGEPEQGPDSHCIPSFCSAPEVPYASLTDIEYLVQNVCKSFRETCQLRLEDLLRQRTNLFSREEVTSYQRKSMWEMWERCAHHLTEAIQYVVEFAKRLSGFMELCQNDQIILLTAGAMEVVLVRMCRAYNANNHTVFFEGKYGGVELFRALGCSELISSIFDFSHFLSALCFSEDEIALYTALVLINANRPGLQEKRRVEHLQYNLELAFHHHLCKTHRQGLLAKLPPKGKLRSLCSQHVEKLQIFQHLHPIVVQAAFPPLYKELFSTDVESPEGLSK
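Drosophila Schneider cells stably carrying a metallothionein-driven Gal4 DBD–ROR gamma fusion and a UAS-Photinus luciferase reporter were exposed to compound for 1 hr, then induced with copper sulfate (700 uM final) for 20 hr at ambient temperature before luminescence reading.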
Starred values were filed as active, the others as inactive; ? = inconclusive; · = no result shown; [ ] = remark or other dose. Unless noted, the call rests on the fitted dose curve; in most records, active means well fitted curve in the direction sought with a large enough effect; inconclusive means small, poorly fitted or top-dose-only effect, or another doubt; inactive means no such curve, though single readings can be large; an effect the other way counts as inactive or inconclusive. On the % scale 0 is the no-effect control and ±100 the full control effect.

SMILES | DT40 TDP1 CPT | TDP1 cell noCPT | ELG1 repair inh | VP16 counter | IL1B secr inh | RORgamma inh
CC12CCC(C(=NO)C1=NO)C2(C)C (configuration not stated) | 2.3% | -12.7% | · | · | 1.4 | ·
O=C(Nc1nc2c(s1)CCCC2)c1ccc(S(=O)(=O)N2CCCc3ccccc32)cc1 | ? | ? | -20.2% | ? | -0.9 | 11.2µM*
Cc1ccc(-c2c(C(=O)N/N=C/c3ccco3)nnn2-c2nonc2N)cc1 | -7.5% | -2.7% | -1.1% | ? | 0.8 | 6.31µM*
O=C(N/N=C/C=C/c1ccccc1)c1cccc(Br)c1 | ? | 20.6µM* | 10.7% | 5.01µM* | -25.6 | 1µM*
COC(=O)c1ccc(Sc2nnnn2-c2ccccc2)c([N+](=O)[O-])c1 | 16.4µM* | 23.1µM* | 0.0% | ? | -9.9 | 12.6µM*
COc1ccc(NS(=O)(=O)c2ccc(N3CCOCC3)c(NC(=O)C(C)C)c2)cc1 | 16.4µM* | 18.4µM* | -10.0% | -13.4% | 5.2 | 30.3%
COc1ccc(OCC(=O)N(Cc2sccc2C)C2CCS(=O)(=O)C2)cc1 (configuration not stated) | 0.4% | 10.4% | -0.8% | 14.5% | 4.7 | -13.1%
Cc1cc(C)c(NC(=O)CSc2nc3c(c(=O)n2C)SC(C)C3)c(C)c1 (configuration not stated) | 20.6µM* | 13µM* | ? | ? | -6.2 | ?
O=C(C1CC1)N1CCC(c2nc(-c3ccc(S(=O)(=O)NCC4CCCO4)cc3)no2)CC1 (configuration not stated) | 12.6µM* | 14.1µM* | -23.2% | · | 0.0 | 25.9%[0.365 µM]
COc1ccc(NC(=O)CN2C(=O)NC3(CCCC3)C2=O)cc1Cl | -19.4% | -11.3% | 0.3% | 17.5% | -3.2 | -2.9%
Cc1nonc1NC(=O)CSc1nnc(N)s1 | -18.8% | -10.0% | 11.2% | 4.3% | 20.6 | ?
COC(=O)c1ccc(C2C(C#N)=C(N)Oc3cc(N)ccc32)cc1 (configuration not stated) | 0.92µM* | -2.8% | 10.3% | 13.7% | -13.6 | -15.4%
CN(CC(=O)Nc1ccc(F)cc1)C(=O)COc1ccccc1Cc1ccccc1 | ? | ? | ? | · | -69.4* | ·
CCOc1ccc(C(CCc2ccccc2)NC(=O)c2ccccc2F)cc1OCC (configuration not stated) | 35.5µM* | ? | ? | 2.2% | -21.5 | 13.8%
CSc1ccc(S(=O)(=O)Nc2c(C)n(C)n(-c3ccccc3)c2=O)cc1 | -0.2% | 9.6% | 7.7% | -9.1% | ? | -13.5%
Cc1cccc(NC(=S)NCC2CCCO2)c1 (configuration not stated) | -21.2% | -26.1% | 11.9% | ? | 9.1 | ?
Cc1cc(C)c(S(=O)(=O)NCC(c2ccco2)N2CCN(c3ccccc3)CC2)c(C)c1 (configuration not stated) | 23.1µM* | 25.9µM* | · | · | · | ·
CC(C)CO/N=C1/C[C@@H](O)[C@@H](O)[C@@H]2[C@@H]3C(=O)N(C(C)(C)C)C(=O)[C@H]3CC[C@@H]12 | · | · | · | -6.3%[10 µM] | · | -1.4%[10 µM]
COc1cc(C(=C(CC(=O)O)C(=O)O)c2ccc3c(c2)OCO3)cc(OC)c1OC | 1.5% | -16.4% | · | · | 9.9 | ·
COc1ccc2sc(-c3ccc(N(C)C)cc3)c(-c3cnc(OC)nc3)c2c1 | ? | ? | 28.3% | · | -10.2 | ·
CCCSc1ncc(Cl)c(C(=O)Nc2ccc(S(=O)(=O)N(C)c3ccccc3)cc2)n1 | ? | 20.6µM* | · | · | · | ·
COc1ccc(OC)c(CCNC(=O)c2cnn(-c3ccccc3Cl)c2C2CCN(C(=O)OC(C)(C)C)CC2)c1 | 18.4µM* | 13µM* | · | · | · | ·
CCn1c2ccccc2c2cc(NC(=O)c3cccc(OC)c3OC)ccc21 | 8.2µM* | 4.11µM* | 14.6µM* | -0.2% | -26.3 | ?
CCc1nn2c(=O)c(S(=O)(=O)Nc3ccc(C(C)C)cc3)c(C)nc2s1 | ? | 16.4µM* | -1.4% | 3.4% | 11.6 | ?
Cc1c(C(=O)/C=C/c2ccccc2F)c2cc(O)ccc2n1C | -16.6% | ? | · | · | -11.1 | ·
SMILES | DT40 TDP1 CPT | TDP1 cell noCPT | ELG1 repair inh | VP16 counter | IL1B secr inh | RORgamma inh
CCC(=O)C1=C(c2ccc(F)cc2)N(C(=O)CC)n2c(nnc2-c2ccc(OC)cc2)S1 | 4.11µM* | 2.91µM* | · | · | · | ·
COc1ccc2c(CNCCc3ccc(SC)cc3)c(C(=O)O)n(Cc3ccc(F)cc3)c2c1 | 16.4µM* | 11.6µM* | · | · | · | ·
COC(=O)[C@@]1(Cc2ccc(F)cc2)[C@H]2c3cc(C(=O)N(C)C)n(CCCNc4ccc(C(F)(F)F)cc4Cl)c3C[C@H]2CN1C(=O)c1ccccc1 | · | · | · | -2.2% | · | 32.5%
COCCNC(=O)Cn1cnc2sc(C)c(S(=O)(=O)N3CCN(c4ccccc4OC)CC3)c2c1=O | 10.5% | -8.4% | -5.5% | -10.1% | 12.6 | -2.4%
CC(Sc1cnccn1)C(=O)O (configuration not stated) | 14.6% | -6.8% | ? | -3.2% | -0.6 | -14.5%
CC(=O)/C(=N\Nc1ccccc1)Sc1cccc2cccnc12 | 17.8% | -11.6% | -7.2% | ? | -5.7 | 14.1µM*
Cc1ccccc1-n1c(C)cc(/C=C(\C#N)C(=O)NCC2CCCO2)c1C (configuration not stated) | ? | 11.6µM* | ? | -14.2% | -9.5 | 12.1%
Cc1ccc2c(Cl)cc(Cl)c(OCC(=O)Nc3cc(C)on3)c2n1 | · | · | 10.1% | -3.0% | · | -4.9%
CC(=O)Nc1sc(N/N=C\c2ccccc2)nc1-c1cccs1 | -26.9% | ? | ? | 17.8% | -17.2 | ?
COc1cc(O)c(C(=O)/C=C/c2ccccc2)c(O)c1 | · | · | · | -1.4%[10 µM] | · | 13.4%[10 µM]
Cc1cnc(SCC2CCCO2)nc1C1CCCN(C(=O)C2=NNC(=O)CC2)C1 (configuration not stated) | -1.8% | -4.2% | · | · | · | ·
COc1ccc(-c2cc(C(=O)N3CC4(C)CC3CC(C)(C)C4)no2)cc1OC (configuration not stated) | ? | 16.4µM* | ? | -19.5% | -2.4 | 24.7%
O=C(NC(=S)NCCC1=CCCCC1)c1ccc(Br)o1 | ? | -25.7% | ? | ? | -7.4 | 4.47µM*
CCCCOc1ccc(S(=O)(=O)NC(=O)C2(C)CCN2C(=O)c2cccc(F)c2)cc1 (configuration not stated) | 3.6% | -9.8% | · | · | 1.2 | ·
COc1cc(/C=N/NC(N)=O)ccc1OCC(=O)Nc1ccc(C)c(C)c1 | -5.3% | 6.6% | -6.6% | -18.9% | -7.5 | -3.5%
Cc1ccc(N2CCN(C3C(=O)Nc4ccccc4-n4nnnc43)CC2)cc1 (configuration not stated) | -29.9% | ? | · | · | 23.6 | ·
CCOC(=O)C1=CN(Cc2cccc(F)c2)S(=O)(=O)N(CC)C1CCc1ccccc1 (configuration not stated) | ? | ? | -8.0% | · | 51.8 | ·
CCN(CC)C(=O)CSc1nc2c(sc(=S)n2-c2ccccc2)c(=O)n1Cc1ccco1 | 23.1µM* | ? | 23.1µM* | -0.7% | -64.3* | ?
CC(C)(C)C(=O)N=C1SC2CS(=O)(=O)CC2N1c1ccc2c(c1)OCO2 (configuration not stated) | -8.7% | 3.9% | 9.7% | -1.0% | 4.5 | -6.1%
COc1ccc(CNC[C@@H](CCCCN(C)Cc2ccc(OC)cc2)N2C[C@H](c3ccccc3)N(CCc3ccc(Cl)c(Cl)c3)C(=O)C2=O)cc1 | ? | 4.11µM* | -29.0% | 5.01µM* | ? | 5.62µM*
